This is one part of a sample in which hits are shown more often than they occur.
Pf Dd2 inh: inhibitors of Plasmodium falciparum Dd2 growth. P. falciparum Dd2 growth, SYBR Green, 72 h. Potency, µM (doses to about 28.9 µM), for the others: top-dose activity, negative = inhibition, usual class: inhibitors. 120,000 tested, 4.3% active. AID 1347417; active = well fitted inhibition curve with a large enough effect;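 also: plate controls were DMSO vehicle for no effect and reference drug for full effect; nearly all actives have a fitted effect of over 65% in size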
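Readout: SYBR Green fluorescence, 485 nm excitation, 535 nm emission, after ~16 h lysis at 37C. Before that, Dd2-infected red cells (2.5% hematocrit) grew 72 h with compound, 29 uM top final concentration.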
* hit, by the source's call; i = inactive; [ ] = dose if it differs, or a comment. Potency is read from the fitted curve at half-maximal effect.

SMILES	Pf Dd2 inh
COc1ccccc1NC(=O)Cn1c(SCC(=O)Nc2ccc(F)cc2)nc2ccccc21	i
O=C(c1cnccn1)N1CCN(c2cc(-c3ccc(Cl)cc3)[nH]n2)CC1	i
COc1ccc(-c2noc(N3CCC(C(=O)Nc4ccc(OC)c(OC)c4)CC3)n2)cc1	21%
COCCNC(=O)C[C@@H]1C[C@@H](C(C)C)[C@H](CNC(=O)C2CC2)C=C1C	8.9µM*
CC1=C(C(=O)Nc2ccccc2)C(c2ccccc2Cl)n2ncc(C(=O)Nc3cccc(C)c3)c2N1 (stereo not drawn)	3.2µM*
COCc1nnc2n1CCC(NC(=O)c1ccoc1)CC2 (stereo not drawn)	24%
COc1ccc(Cl)cc1NC(=O)c1sc2nc3c(cc2c1N)N1CCC3CC1	11%
CCN1CCN(CCNC(=O)C2N(C(C)C)C(=O)C23CCCCC3)CC1 (stereo not drawn)	12%
Cc1nnc2ccc(NCc3ccc(F)cc3)nn12	-9%
CCn1cc(CN2CCCC(CNC(=O)c3cc(OC)cc(OC)c3)C2)c(C)n1 (stereo not drawn)	-15%
CCOc1ccccc1C1NC(=O)N(CC(=O)NCc2ccc(F)cc2)C2=C1C(=O)OC2 (stereo not drawn)	-24%
COc1ccc2c(c1)c(CN1CCc3nc(N4CCN(C)CC4)[nH]c(=O)c3CC1)cn2C	0%[5.79 µM]
CCOc1ccc(C(=O)Nc2ccc3nc(SCC(=O)N4CCOCC4)sc3c2)cc1	8.9µM*
O=C(NCCc1ccccn1)c1ccc(OC2CCNCC2)nc1	-8%
Cc1ccc(NC(=O)/C(C#N)=C/c2ccccc2Cl)cc1C	18%
COc1ncc(-c2n[nH]c3c2CC(=O)N(c2ccccc2)C3)cn1	14%[44.1 µM]
O=C(Cc1cccc(Cl)c1)N1CCCC(c2nn(-c3ccccc3)c(=O)[nH]2)C1 (stereo not drawn)	i
Cc1cccc(NC(=O)Cn2ccn3nc4c(c3c2=O)CCCCC4)c1C	i
COCCCNC(=O)c1cc2c(-c3cccc(OC)c3)nn(C)c2s1	i
CCN(CC)S(=O)(=O)c1cccc(C(=O)Nc2ccccc2C(=O)Nc2ccc(Cl)cc2)c1	10µM*
Cc1ccc(-c2c(C(=O)N3CCN(c4cccc(C)c4)C(C)C3)oc(=O)c3ccccc23)cc1 (stereo not drawn)	4.5µM*
COc1ccc(-c2cc(-c3cccc(OC)c3OC)cn3cncc23)cc1	1µM*
COc1cc2nc(SCC(=O)Nc3cccc(C)c3)n3nc(CCn4c(C)nc5ccccc54)nc3c2cc1OC	2.2µM*
Cc1[nH]c2c(F)cccc2c1CC(=O)N1CCCC2(CC1)CN(C)C(=O)O2 (stereo not drawn)	-2%
Cc1noc(C)c1S(=O)(=O)N1CCC2(C1)C(=O)Nc1ccccc12 (stereo not drawn)	16%
SMILES	Pf Dd2 inh
O=C([C@@H]1C[C@H](F)CN1C(=O)c1cccc(C(F)(F)F)c1)N1CCCCC1	i
Cc1ccc(NC(=O)N2CCc3c(c4ccccc4n3C)C2)cc1	i
COc1ccc(-c2cc(N3CCCN(C(=O)c4ccccc4)CC3)n[nH]2)cc1	-1%
O=C(c1ccc(Cl)cc1)N1CCC2(CC1)CN[S+](=O)([O-])c1cccnc1O2	8%
O=C(c1cc[n+]([O-])cc1)N1CCC2(CCCN(Cc3cccc(F)c3F)C2)C1 (stereo not drawn)	-14%
COc1ccc(C[C@H](NC(=O)[C@@H]2C[C@H](NC(=O)Nc3cccc(SC)c3)CN2C(=O)c2cccn2C)C(N)=O)cc1	1%
CN(C)C(=O)CN1C(=O)CO[C@H](c2ccc(NC(=O)c3ccc(F)c(Cl)c3)cc2)[C@H]1CO	-15%
Cc1cccc(OCCCn2c(CCNC(=O)C3CCCCC3)nc3ccccc32)c1	14µM*
CCN(CC)C(=O)C(C)[C@@H]1CC[C@@]2(C)Cc3sc(NC(=O)C4CC4)nc3[C@@H](C)[C@@H]2[C@H]1O (stereo partly drawn)	32%
CC(C)N1CCN(C2CCN(c3ccc4c(c3)CCC4)CC2)CC1CCO (stereo not drawn)	-19%
CCOc1ccc(CCNC(=O)Cn2cccc2-c2nc(-c3ccccc3)no2)cc1OCC	3%
COc1ccc2nc(N(Cc3cccnc3)C(=O)COc3ccccc3)sc2c1	16%
Cc1cc(N)c(-n2cc3c(c2-c2ccc(Br)cc2)c(=O)n(C)c(=O)n3C)cc1C	-18%
O=C(Cn1c2ncccc2c(=O)n1-c1ccccc1)Nc1ccc(F)c(F)c1	-16%
COc1ccc(C(=O)N[C@@H]2CCC[C@@H]2C(=O)N(C)C)cn1	32%
Cc1nc(C(=O)N2CCOc3c(O)cc(-c4cccc(Cl)c4)cc3C2)c(C)o1	-19%
FC(F)(F)CN1C2CCC1CN(c1ncc(C(F)(F)F)cn1)C2	31%
Cc1ccccc1CN1CCC(CNc2ncnc3onc(-c4ccc(F)cc4)c23)CC1	4µM*
Cn1cnc(C(=O)N[C@@H]2CN(c3ncccn3)C[C@H]2CO)c1	12%
COc1ccccc1CN1CCC2(CC1)OC(=O)N(Cc1ccccc1F)C2(C)c1ccccc1 (stereo not drawn)	4µM*
CC(C)(C)c1ccnc(N[C@H]2CO[C@H]3[C@@H]2OC[C@@H]3NC(=O)c2ccco2)n1	i
CCOC(=O)c1[nH]c2c(c1Cc1ccccc1C)C(=O)CC(c1cc(OC)ccc1OC)C2 (stereo not drawn)	5µM*
COC(=O)CNC(=O)C1=NOC2CN(C(=O)Nc3cccnc3)CC12 (stereo not drawn)	22%
c1ccc(Nc2ncc(-c3ccccc3)c3c2OCC3)cc1	22µM*
CCS(=O)(=O)Nc1ccc(C)n(CC(=O)NCc2ccccc2C)c1=O	i
SMILES	Pf Dd2 inh
C=CCCC(=O)N1CCOc2c(O)cc(-c3nc4ccccc4s3)cc2C1	11µM*
CCn1cc(S(=O)(=O)N2CCCC(Cc3nncn3CC3CC3)C2)cn1 (stereo not drawn)	-14%
O=C(NC1CC(=O)N(c2ccc(Cl)cc2)C1)c1ccc(S(=O)(=O)N2CCOCC2)cc1 (stereo not drawn)	i
O=C(Cn1ccccc1=O)N1CCC(N2CCSCC2)CC1	-17%
Cc1nonc1CC(=O)N1CCC(O)(CN2CCOCC2)C(C)(C)C1 (stereo not drawn)	-15%
COCCN1Cc2ccc(Nc3cccnc3)nc2C(C)(C(=O)Nc2cccc(F)c2)C1 (stereo not drawn)	8.9µM*
Cc1cn2nc(C(=O)Nc3ccc(F)cc3C)cc2c(N2CCSCC2)n1	-9%
CCC[C@H]1C[C@H]1C(=O)NCc1cc2c(nc1OC)CN(C1CCCC1)C2=O	-15%
CCc1cc(=O)n(CC(=O)Nc2ccc(N(C)C)cc2)c(-c2cccc(F)c2)n1	i
CC(=O)Nc1cccc(C(=O)NCc2nnc3ccc(-c4ccccc4)nn23)c1	i
COc1ccc(C(=O)NC2CCc3n[nH]c(=O)n3CC2)c(OC)n1 (stereo not drawn)	57%
O=C(O)c1cccc(CC2CCN(C(=O)C3CCC(O)CC3)C2)c1 (stereo not drawn)	8%
CC(C)OCCCNC(=O)c1ccc2c(c1)N(Cc1c(F)cccc1Cl)C(=O)c1ccccc1S2	-13%
CCO[C@H]1C[C@@H](O)C12CCN(C(=O)CCCc1ccccc1)CC2	-13%
CCCNC(=O)CC1COc2ccc(C(=O)NCCOC)cc2N1C (stereo not drawn)	-14%
CCOc1ccccc1CNCCSc1nnnn1C	i

Compound activity deposited in PubChem BioAssay by National Center for Advancing Translational Sciences (NCATS).
